Results as given in PMC7819943, “Rice protein-binding microarrays: a tool to detect cis-acting elements near promoter regions in rice”.
The full ranking holds about 39,000 sequences; the median of “fluorescence intensity (a.u.)” is about 4,300, and the highest 2% start at about 39,000. This excerpt belongs to a sample that is enriched for the highest values.

The sequences below were run against T1, OsSMF1 (Oryza sativa, UniProt Q6ZLB0 1-436) (assay: protein-binding microarray (RPBM); PBS, 2% BSA, 51.3 ng/ul salmon testes DNA, 50 uM zinc acetate, 200 nM TF, 25 C, 1 h; high values mean tight binding). Conditions: protein: recombinant; tags: N-terminal polyhistidine and DsRed monomer fusion (pET32a); chain copies: 2; label: CyDye5-dUTP incorporated in the synthesized complementary strand; 3' TTTTT single-stranded linker to array surface; dsDNA, one strand shown.
T1 sequence: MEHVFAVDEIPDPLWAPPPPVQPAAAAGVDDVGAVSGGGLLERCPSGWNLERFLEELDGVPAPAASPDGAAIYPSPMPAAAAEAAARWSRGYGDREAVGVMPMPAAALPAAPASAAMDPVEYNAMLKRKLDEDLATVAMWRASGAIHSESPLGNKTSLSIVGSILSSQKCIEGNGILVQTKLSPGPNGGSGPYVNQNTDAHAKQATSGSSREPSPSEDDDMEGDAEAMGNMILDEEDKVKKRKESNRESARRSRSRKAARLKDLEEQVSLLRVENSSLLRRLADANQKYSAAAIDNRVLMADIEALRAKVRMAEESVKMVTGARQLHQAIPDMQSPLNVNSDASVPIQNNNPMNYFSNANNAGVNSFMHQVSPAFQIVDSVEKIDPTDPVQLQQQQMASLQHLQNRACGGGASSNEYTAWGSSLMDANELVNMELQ
Summary of the method: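 In PBS with 2% BSA, salmon testes DNA and 50 µM zinc acetate, 200 nM protein was incubated on a custom Agilent array at 25 °C for 1 h and then washed off. The array had been made double-stranded by primer extension with Cy5-dUTP and blocked with 2% BSA. The proteins were transcription factors fused N-terminally to polyhistidine and DsRed, expressed in E. coli BL21-CodonPlus and purified on Ni–NTA. The binding signal is per-feature fluorescence intensity (arbitrary units) from an Axon 4000B scanner.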

| Sequence | binding signal |
| --- | --- |
| TGCGCGTCCTGCTCGCCGCTGCCCTCGCTGAGGAGCTCTCCGGAGTCACCTAGTGCAG | 63600 fluorescence intensity (a.u.) |
| CCATATCATATTACTCCTACATGTGTACTACATTTATATTCGGAGTCACCTAGTGCAG | 3720 fluorescence intensity (a.u.) |
| CTTGCACAAGTACAGTACGTGTACATGCATGTATGCTACCCGGAGTCACCTAGTGCAG | 5700 fluorescence intensity (a.u.) |
| TTGTAGAAGTTGAATTTGGTTTTACATATTTGTGGAGTGACGGAGTCACCTAGTGCAG | 61600 fluorescence intensity (a.u.) |
| ACCAAACACCGCAAAATAAACAGTCATCCTCCGCACCGCGCGGAGTCACCTAGTGCAG | 4480 fluorescence intensity (a.u.) |
| AGATGATCTAGGCGTGCGTGCATGCATGCGTGGCCCGCCACGGAGTCACCTAGTGCAG | 4340 fluorescence intensity (a.u.) |
| ACCGCCGGTCCACTCACCCCTAACCCTAGCCGCTGCCGCCCGGAGTCACCTAGTGCAG | 4020 fluorescence intensity (a.u.) |
| GTCCCTCCGCCGGCATCAGCTCAACGCCGCCGTCCTCCTCCGGAGTCACCTAGTGCAG | 3370 fluorescence intensity (a.u.) |
| ATTGATGTTACATGCCTCGCAAGCGATGACACGGCAAGCTCGGAGTCACCTAGTGCAG | 5060 fluorescence intensity (a.u.) |
| TCTCTCTCACTCTTCTCTTGCAGGCCTGCGTGGCATACTACGGAGTCACCTAGTGCAG | 7430 fluorescence intensity (a.u.) |
| GCCTAATTACATCATGATTTGACAATGTTGTGCTACAGTACGGAGTCACCTAGTGCAG | 4210 fluorescence intensity (a.u.) |
| CCACGCGGACACTGACACGTCATCATCGTGTTCGTTTCCTCGGAGTCACCTAGTGCAG | 39300 fluorescence intensity (a.u.) |
| TGTGCCCTCTCCGTTCGATCCAGGAAAATGATAGTGTGATCGGAGTCACCTAGTGCAG | 50200 fluorescence intensity (a.u.) |
| CCGCCCCACGCGGCGCCACCACACCACCGCGCGCGTCGCTCGGAGTCACCTAGTGCAG | 5900 fluorescence intensity (a.u.) |
| CCAACGTCGTACATCCCTCCACGTCATCGATCCGCGCCGCCGGAGTCACCTAGTGCAG | 35200 fluorescence intensity (a.u.) |
| ATAAGTACGAATACTAAGTACGTGTGTGTTTGGAGGGTGTCGGAGTCACCTAGTGCAG | 4340 fluorescence intensity (a.u.) |
| TTTTGAGCCTAGTTAGTCCATGATTAGCCATAAATGCTACCGGAGTCACCTAGTGCAG | 4540 fluorescence intensity (a.u.) |
| CTCCTTGACAACCAGCACCGATCCCTGAGTCACCCAACGACGGAGTCACCTAGTGCAG | 6120 fluorescence intensity (a.u.) |
| AGTGGCAGGGGTGTGGGGATTGCCGGCTTGCCGCGGAGGACGGAGTCACCTAGTGCAG | 3530 fluorescence intensity (a.u.) |
| AACTTTCATAAGCAAAATATCAAACGACTTATAATTTTATCGGAGTCACCTAGTGCAG | 26300 fluorescence intensity (a.u.) |
| TAAACATATATGCATGGATGATGTCATGGAAACATGGATTCGGAGTCACCTAGTGCAG | 4690 fluorescence intensity (a.u.) |

| Sequence | binding signal |
| --- | --- |
| GGCCATGTTGAATGACGCGTTGCTCTCCCTACTCTACGGACGGAGTCACCTAGTGCAG | 49100 fluorescence intensity (a.u.) |
| TATATGAAATTATTATTTGATTTCTTGATCATATAATGTACGGAGTCACCTAGTGCAG | 3440 fluorescence intensity (a.u.) |
| ATAAAGTCCTTATCGGACACTAAACGCACTTTCCTAAAGACGGAGTCACCTAGTGCAG | 39200 fluorescence intensity (a.u.) |
| AGTGCTTTATCACACAGAATCAATACCCAAGAAGCATATGCGGAGTCACCTAGTGCAG | 41000 fluorescence intensity (a.u.) |
| CTCCTCCTCCTCCAGACCTCCACGCGAGCGTGCCCCGGGGCGGAGTCACCTAGTGCAG | 4470 fluorescence intensity (a.u.) |
| ATGAACATATTTCAATCGTTCAGTACCTTCAAGCCACAGGCGGAGTCACCTAGTGCAG | 39800 fluorescence intensity (a.u.) |
| ACCACACACACACTGACACTGTGACACAACACAACACGGCCGGAGTCACCTAGTGCAG | 6920 fluorescence intensity (a.u.) |
| TTTCTTTTCAGACGATGACGTCACACCGTTCTTCATGTATCGGAGTCACCTAGTGCAG | 12300 fluorescence intensity (a.u.) |
| AAAATGTCATGTAACTACGCCATTGGACCATAAATATTTTCGGAGTCACCTAGTGCAG | 13600 fluorescence intensity (a.u.) |
| CTCTCTCTCGGCTTCCACTCCCGTCTCCTCGTCTCCTCGCCGGAGTCACCTAGTGCAG | 4090 fluorescence intensity (a.u.) |
| CTGCAGCAAACGACCAGCCATGTCACAGGTTGTGAAGGTCCGGAGTCACCTAGTGCAG | 4600 fluorescence intensity (a.u.) |
| TTGAATGGTGATGTAACTTGCATGGTTCTACACTTGATGACGGAGTCACCTAGTGCAG | 3610 fluorescence intensity (a.u.) |
| AATATAGTGTTGTTTGGTACTATATCGAGTTGGATTAGTTCGGAGTCACCTAGTGCAG | 3190 fluorescence intensity (a.u.) |
| CCCTCGCCGCCACGGCGAACCCCTCGCCGCCGCCACCGCCCGGAGTCACCTAGTGCAG | 3570 fluorescence intensity (a.u.) |
| AGATAATCCATAATAATAATTAGCTTAATAATCTAAATCACGGAGTCACCTAGTGCAG | 27300 fluorescence intensity (a.u.) |
| TTAGCCATTGCTACTTGCTTGCAGCGCGCGTGTCGGCTAGCGGAGTCACCTAGTGCAG | 25300 fluorescence intensity (a.u.) |
| TCCTTCGATTCCAAGCATATAGTAATATATGACACGATGCCGGAGTCACCTAGTGCAG | 5000 fluorescence intensity (a.u.) |
| CGTGTCCTAATCACCTTGCTTACGTGGCACTTGCCGATTCCGGAGTCACCTAGTGCAG | 43900 fluorescence intensity (a.u.) |
| AGTATTTTAAATCATATACAAGTACGTCACATCATCACTCCGGAGTCACCTAGTGCAG | 3720 fluorescence intensity (a.u.) |
| AGATTGCCATCGGACGCAGTAAAACGTGTCACTACCCCACCGGAGTCACCTAGTGCAG | 7590 fluorescence intensity (a.u.) |
| TTTTGACCCGGTTTTAGCCTACGTGACGGCTAAGTCAGCGCGGAGTCACCTAGTGCAG | 4480 fluorescence intensity (a.u.) |
